The results in this text go back to ChEMBL document CHEMBL4513216, “Probing the Open Global Health Chemical Diversity Library for Multistage-Active Starting Points for Next-Generation Antimalarials” (ACS Infect Dis, 2020).

Structures are written as SMILES. Out of some 69,000 compounds screened, about 8,600 (12%) showed an effect of 50% or more. Only a selection was taken, and strong results are over-represented in it overall.

In the experiment the test system is Plasmodium berghei. The experiment is described as follows: Screen against P. berghei liver stage (PbLuc), transformed with Luciferase, at 10uM. The settings on record: tested at 10 uM. It counts as functional, HepG2.
`Cn1cc(CN2CC[C@H]3O[C@@H](COCc4cccnc4)CC[C@H]32)cn1`: the INHIBITION is on record as 3.11%.

As for `O=C(COc1ccc(F)cc1F)N1CCOCC(O)(CN2CCCC2)C1` (centres undefined), the INHIBITION turned out to be 11.8%.

Regarding `CN(C(=O)c1cccc(Cl)c1)C1CCN(c2ccccn2)CC1`, the INHIBITION is given as 31.3%.

On to `CC(CCN1CCC(n2cc(CCO)nn2)CC1)c1ccccc1` (centres undefined), for which the INHIBITION came to 24.9%.

Take `CCN(CC1CN(Cc2cccc(C#N)c2)CCO1)c1cccnn1` (centres undefined): the INHIBITION came out at 58.5%.

Take `O=C1CC(C2CCCCC2)c2c(n(C3CCCC3)[nH]c2=O)N1` (centres undefined): the INHIBITION turned out to be 43.4%.

In the case of `Cc1cc(OCCC(=O)Nc2cccc(F)c2)nnc1C`, the INHIBITION is -9.93%.

On to `Cc1ccc(C(=O)N2CCN(Cc3ccc(C#N)cc3)CC2)n1C`, for which the INHIBITION is 54.4%.

For the compound `CSc1ncc(C(=O)NCCn2nccc2C)cn1`, the INHIBITION stood at 5.785%.

Regarding `NC(=O)c1ccc(N2CCN(Cc3c(Cl)cncc3Cl)CC2)nc1`, the INHIBITION came to 30.7%.

In the case of `CN(C)CCO[C@@H]1CC[C@H]2[C@H]1OCCN2C(=O)c1ccncc1`, the INHIBITION was determined as 29.3%.

In the case of `O=C(NC(c1ccc(Cl)cc1)C(F)(F)F)c1nc(=O)[nH][nH]1` (centres undefined), the INHIBITION worked out at 66.8%.

Take `CCCc1noc(CCC(=O)N2CCCC2c2ccncc2)n1` (centres undefined): the INHIBITION is on record as 13.3%.

`c1cnc(N2C[C@H]3CCN(c4cccnc4)C[C@H]3C2)nc1`: the INHIBITION is -0.113%.

With `CC(C)c1nccn1Cc1cc(C(=O)NCC(C)n2ccnc2)n[nH]1` (centres undefined), the INHIBITION is 26%.

For the compound `CNC(=O)N1CCC2(CC1)CNc1ccc(F)cc12`, the INHIBITION is given as 10.5%.

Consider `CCOc1ccc(Cl)c(C(=O)N2CCN(CC(C)(C)O)CC2)n1`, for which the INHIBITION is on record as 4.52%.

Consider `CCc1nc(N)nc(N2CCCC3(CCOCC3)C2)c1C`, for which the INHIBITION is 50%.

Take `Cc1ccc(C)c2c(C)c(C(=O)NCCCn3cnnc3)[nH]c12`: the INHIBITION was -56.7%.

For `CNC(=O)NC(=O)CN1CCCC(Cc2ccccc2OC)C1` (centres undefined), the INHIBITION is given as -43.6%.

As for `Cc1ccc(C2CN(CCS(=O)(=O)C(C)C)CCO2)c(C)c1` (centres undefined), the INHIBITION came out at 30.7%.

With `Cc1ncc2c(n1)CCN(Cc1nc(Cc3ccccc3)no1)C2`, the INHIBITION stood at -154%.

Consider `CC(=O)Nc1ccc(CNc2cccc(CS(C)(=O)=O)c2)cc1`, for which the INHIBITION is 34.6%.

As for `O=C(c1cnc2n1CCN(Cc1ccccc1)C2)N1CCCC1`, the INHIBITION came to 17.1%.

In the case of `CS(=O)(=O)NC1CCCN(C(=O)COCc2ccccc2)C1` (centres undefined), the INHIBITION is reported as -75.98%.

Take `Cc1cc(N2CCC(N(C)C(=O)c3cccs3)CC2)nc(C)n1`: the INHIBITION is on record as 22%.

In the case of `CCCn1cc(S(=O)(=O)N[C@H]2CN(CCO)C[C@@H]2C2CC2)cn1`, the INHIBITION came to 92.1%.

On to `CC(=O)N1C[C@H]2CCCN(Cc3ccc(C)o3)[C@H]2C1`, for which the INHIBITION is on record as -3.58%.

For the compound `COCCn1/c(=N\C(=O)CN(C)S(C)(=O)=O)sc2cc(OC)ccc21`, the INHIBITION was 2.29%.

For the compound `COc1ncc(C2(O)CCN(Cc3ccc(F)c(F)c3)CC2)c(OC)n1`, the INHIBITION stood at 57.5%.

Consider `Cn1cc(CCC(=O)N2CCN(Cc3ccncc3)CC2)cn1`, for which the INHIBITION amounted to 27.1%.

`Cc1nc2n(n1)CC(Nc1nc(-c3ccccc3)no1)CC2` (centres undefined): the INHIBITION is listed as -6.51%.

With `COC(=O)c1cccc(C(=O)N2CCCC(n3cncn3)C2)c1` (centres undefined), the INHIBITION is listed as 15.5%.

As for `CCc1nc(C2CCCN2C(=O)c2ccc3c(c2)COC3)no1` (centres undefined), the INHIBITION is recorded as 33.8%.

Turning to `CC(C)c1noc(C(C)N2CCN(Cc3nc4ccccc4[nH]3)CC2)n1` (centres undefined), the INHIBITION is listed as 53.3%.

As for `CS(=O)(=O)NCc1cc(-c2cc(F)cc(F)c2)nc(N2CCOCC2)n1`, the INHIBITION worked out at -4.82%.

As to `CC(C(=O)Nc1ccc(N2CCCC2)nc1)n1cncn1` (centres undefined), the INHIBITION is recorded as 56.1%.

`O=C(NC1CCCN(c2ccccc2Cl)C1)c1ccc(=O)[nH]n1` (centres undefined): the INHIBITION was 28.7%.

For the compound `Cc1cc(=O)n(CC(=O)NCC2CCCO2)c(-c2ccc(F)cc2)n1` (centres undefined), the INHIBITION came to 50.1%.

Regarding `COCc1n[nH]c2c1CN(C(=O)c1ccncc1)C2`, the INHIBITION was 21.6%.

As to `O=C(OCc1ccccc1)c1cccc(NC(=O)C2COCCO2)c1` (centres undefined), the INHIBITION was 7.44%.

Turning to `CNC(C)Cc1ccccc1Sc1ccc(O)cc1` (centres undefined), the INHIBITION stood at -2.39%.

Take `c1ccc(CN2CCC3(CC2)CN(c2ccccn2)CCO3)nc1`: the INHIBITION is -6.97%.

Turning to `Cc1noc(C(C)N2CCN(CCc3ccncc3)CC2)n1` (centres undefined), the INHIBITION was -11.9%.

For `Cn1ccc(C(=O)NCc2cccc(CN3CCCC3)c2)cc1=O`, the INHIBITION is 48.8%.

`c1cc(CN2CCOC[C@H]2c2nc(-c3ccncc3)c[nH]2)ccn1`: the INHIBITION is reported as -7.59%.

As to `CCNc1ncc(CN2C[C@@H](C(=O)O)[C@H](C3CC3)C2)cn1`, the INHIBITION is 58.2%.

As for `Cn1nc(COCC2CC2)c2c1CN(C(=O)c1ccno1)CC2`, the INHIBITION is given as 8.85%.

Turning to `Cc1ccsc1-c1nccn1CCN1CCCOC1=O`, the INHIBITION is 20.8%.

Regarding `Cc1cc(-c2cc(-c3cc(CC(=O)O)cs3)nc(N)c2C#N)oc1C`, the INHIBITION turned out to be 33.9%.

Take `CNC(=O)COc1ccc(CNc2c(Cl)cccc2C#N)cc1`: the INHIBITION turned out to be 60.1%.

On to `Cc1nc(C)n(C2CCCN(C(=O)CCn3cncn3)C2)n1` (centres undefined), for which the INHIBITION was 14.9%.

On to `O=C(N1CCCC1)N1CCC2(CCN(Cc3ccccn3)C2=O)C1` (centres undefined), for which the INHIBITION was 15.6%.

As to `CCN(C)c1ncnc2c1CCN(Cc1ccc(OC)cc1)CC2`, the INHIBITION is on record as 34.1%.
